Most compounds without a hit are left out; they make up all but 0.78% or so of the library.
Tb PGK inh: qHTS Assay to Find Inhibitors of Phosphoglycerate Kinase; PGK/GAPDH coupled, Kinase-Glo luminescence, 60 min; Potency, µM (titrated, usually from 57.5 µM), inactives show at the highest dose activity change, negative = inhibition, actives largely listed as inhibitors; hit rate 0.043% among 380,000; further: potency means the concentration at half of the fitted maximal effect; on the % scale 0 is the no-effect control and ±100 the full control effect; nearly all actives have a fitted effect of over 60% in size
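Recombinant glycosomal PGK reaction used 1,3-bisphosphoglycerate generated in-well by GAPDH (100nM final) in 100mM TEA pH 7.6, 5mM MgCl2, 0.01% Tween-20. After 60 minutes at room temperature, ATP was read by Kinase-Glo Plus luminescence end-point.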
GLS inh: qHTS for Inhibitors of Glutaminase (GLS); Glutaminase kidney isoform, mitochondrial (Homo sapiens), O94925; GLS enzymatic activity, qHTS titration; Potency, µM (series often up to 45.5 µM), for the others: top-dose activity change, negative = inhibition, actives largely listed as inhibitors; hit rate 0.21% among 410,000; AID 624170, 2012; further: potency means the concentration at half of the fitted maximal effect; on the % scale 0 is the no-effect control and ±100 the full control effect
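Assay buffer: 45 mM KH2PO4 pH 8.2, 0.02% Tween-20. hKGA acts on L-glutamine (1 mM solution added); product glutamate is reported by an oxidase/peroxidase Amplex Red coupling, with fluorescence taken at baseline and 30 min.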
PINK1 expr mod: A Quantitative High throughput Screen to Identify Chemical Modulators of PINK1 Expression; PINK1 immunofluorescence, high-content cytometry, 24 h; Potency, µM (highest dose often 76.6 µM), inactives show at the top dose activation (PINK1 increase), actives largely listed as activators; hit rate 0.2% among 410,000; AID 624263, 2012; active means well fitted activation curve with a large enough effect; inconclusive means small, poorly fitted or top-dose-only effect; cell line not stated here; further: potency means the concentration at half of the fitted maximal effect; % of control where 0% means no effect; nearly all actives have a fitted effect of over 65% in size
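A stable cell line was treated with compounds at 5 concentrations for 24 hours, with CCCP as control. PINK1 levels and mitochondrial localization were measured by immunofluorescence with mitochondrial, cell and nuclear markers after fixation, read by laser-scanning cytometry.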
PI4K2A inh: qHTS for small molecular inhibitors of PI4K2A; Phosphatidylinositol 4-kinase type 2-alpha (Homo sapiens), Q9BTU6; purified PI4K2A, ADP-Glo luminescence, 1 h; active compounds read low; activity change, negative = inhibition, % at 76.9 µM; hit rate 0.13% among 420,000; in the data active means activity change below about -50%; inconclusive means mostly about -30% to -49%;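 further: -100% = wells without enzyme as full effect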
Target sequence (Q9BTU6 whole entry, looked up): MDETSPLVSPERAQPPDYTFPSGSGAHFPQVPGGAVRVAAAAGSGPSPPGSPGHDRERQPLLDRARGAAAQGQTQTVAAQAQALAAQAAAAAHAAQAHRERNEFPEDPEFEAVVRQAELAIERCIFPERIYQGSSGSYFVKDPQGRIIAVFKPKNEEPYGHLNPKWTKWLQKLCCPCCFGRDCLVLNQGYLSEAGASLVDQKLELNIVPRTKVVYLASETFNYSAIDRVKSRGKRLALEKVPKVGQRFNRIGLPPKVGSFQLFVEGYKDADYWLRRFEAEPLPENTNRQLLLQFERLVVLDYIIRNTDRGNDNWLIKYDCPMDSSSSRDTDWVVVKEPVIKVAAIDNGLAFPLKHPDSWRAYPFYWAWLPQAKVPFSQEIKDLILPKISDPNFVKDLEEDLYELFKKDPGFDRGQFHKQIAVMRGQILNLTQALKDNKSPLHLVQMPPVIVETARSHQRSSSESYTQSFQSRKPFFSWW
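In this quantitative HTS, ADP production by PI4K2A was quantified luminescently after 1 h at ambient temperature; 100 microM adenosine served as plate-quality control.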
CCT modulator: High-Throughput Screening for Modulators of Cytosolic Chaperonin Activity; purified chaperonin ATPase assay, HTRF ADP detection, 30 min; activity change, % (test concentration not listed), hits read low; hit rate 0.3% among 360,000; in the data active means activity change below about -30%; further: on the % scale 0 is the no-effect control and ±100 the full control effect
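TRiC at 40 or 20 nM final (batch-dependent) in 30 mM Tris pH 7.4, 100 mM KCl, 5 mM MgCl2, 1 mM DTT, with compound at single 76 uM and 10 uM ATP, 30 min at 37 deg C. ADP detected by HTRF Transcreener, 665/615 ratio.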
The depositor's hits bear a star; i = inactive; ? = inconclusive; · = no result shown. Unless noted, the call rests on the fitted dose curve; in most records, active means well fitted curve in the direction sought with a large enough effect; inconclusive means small, poorly fitted or top-dose-only effect, or another doubt; inactive means no such curve, though single readings can be large; an effect the other way counts as inactive or inconclusive.

SMILES | Tb PGK inh | GLS inh | PINK1 expr mod | PI4K2A inh | CCT modulator
Cc1nc(SCC(=O)c2cc3ccccc3oc2=O)c(C#N)c(-c2cccs2)c1C(=O)Nc1ccccc1 | -1% | -3% | 40µM* | -2 | -2
Cn1c(=O)c2c(SCC(=O)N3CCOCC3)nc(-c3ccccc3Cl)nc2n(C)c1=O | -9% | 3% | 2% | 0 | -30*
Cc1c(C(=O)NCCCN2CCCC2=O)cnn1-c1ncc2c(n1)-c1ccccc1CC2 | · | · | -1% | · | ·
O=C(Cc1ccccc1)Nc1nccs1 | i | -1% | 4% | 2 | -2
O=C(N1CCOCC1)N1CCN(c2ccccc2F)CC1 | -5% | 1% | -1% | -62* | -3
Cc1nc(C)c(C(=O)N2CCc3c(cnc(C)c3CNC(=O)c3cncs3)C2)s1 | · | · | 0% | · | ·
COc1ccc(CNC(=O)c2sc3nc4c(c(C(F)(F)F)c3c2N)CCC4)cc1OC | i | 9% | -1% | 0 | 1
COc1cc(/C=N\NC(=O)CNC(=O)C(c2ccccc2)c2ccccc2)ccc1O | 1% | 11µM* | 6% | 3 | 1
COc1ccc2nc(N3CCC(C)CC3)c(C#N)cc2c1 | 8% | ? | 5% | 14 | 0
Cc1c(C#N)c2ncn(Cc3ccccn3)c(=O)c2n1-c1ccccc1 | 4% | -20% | 0% | 5 | -80*
OC[C@H]1O[C@H](OC/C=C/c2ccccc2)[C@H](O)[C@@H](O)[C@@H]1O | · | 0% | · | · | ·
Oc1ccc(NCc2cccs2)cc1 | -4% | 11µM* | -1% | ? | 0
Cc1ccc(CN2CCOc3ccc(CN4CCC(O)(c5cccnc5)CC4)cc3C2)cc1 | · | · | 1% | · | ·
COc1ccc(F)c(CN2CCC3(CCC(CNC(=O)c4cc(C)nn4C)O3)CC2)c1 (centres undefined) | · | · | 1% | · | ·
O=C(O)c1ccccc1NS(=O)(=O)c1ccc(N/N=C/c2ccc(O)c(O)c2)c([N+](=O)[O-])c1 | 35µM* | -9% | 4% | -12 | 2
COc1ccc(CN2CCN(C(C)=O)CC2)cc1OC1CCN(C(=O)c2ccc3[nH]c(C)c(C)c3c2)CC1 | · | · | -1% | · | ·
Cn1c2ccccc2c2cc(C(=O)N3CCOc4ccc(C(C)(O)CCn5cccn5)cc4C3)ccc21 (centres undefined) | · | · | 0% | · | ·
O=C(COC(=O)c1cc(-c2cccc3ccccc23)nc2ccccc12)NC1CCS(=O)(=O)C1 (centres undefined) | i | -6% | 0% | -3 | -112*
COc1ccc(O)c(CN2CCOc3c(cc(-c4cccc(OC)n4)cc3OC)C2)c1 | · | · | 1% | · | ·
COC(=O)C1=C(O)C2(C(=O)O)CC(C(=O)OC)=C(O)C(C(=O)O)(C1)C2 | 7% | 11µM* | -1% | 5 | 0
O=C(N/N=C/c1ccc([N+](=O)[O-])o1)C(O)c1ccccc1 (centres undefined) | i | -1% | 45µM* | -1 | 0
CC(C)Oc1ccc(C(=O)NCC2Cc3cc(F)cc(-c4cnccn4)c3O2)cc1 (centres undefined) | · | · | 1% | · | ·
COc1cc(OC)c(OC)cc1CN1CCOc2ccc(CN3CCN(C(C)=O)CC3)cc2C1 | · | · | 0% | · | ·
Cc1ccc(Nc2sc(C(=O)c3ccccc3)c(N)c2C(=O)Nc2ccc(Cl)cc2)cc1 | -7% | 8% | 40µM* | -1 | ·
C=C(C)C(=O)Nc1cccc(C2=NOC3(C2)C[C@@H](C(N)=O)N(C(=O)CC(c2ccccc2)c2ccccc2)C3)c1 (some centres undefined) | 8.9µM* | 11µM* | -1% | -5 | -2
SMILES | Tb PGK inh | GLS inh | PINK1 expr mod | PI4K2A inh | CCT modulator
CNC(=O)C[C@H]1C(=O)N(CCc2ccccc2)C[C@@H]1c1ccc(OC)cc1 | -5% | -4% | 1% | -1 | -2
O=C1CC(N(CCc2ccccc2)C(=S)Nc2ccccc2)C(=O)N1c1ccccc1 (centres undefined) | -14% | 1% | 25µM* | -2 | 1
Cc1cc(-c2ccnc(-n3ncc(C(=O)NCC4COCCO4)c3C)n2)c(C)s1 (centres undefined) | · | · | 7% | · | ·
COCCN(C)C(=O)c1cnn(-c2ncc3c(n2)-c2ccccc2CCC3)c1C1CC1 | · | · | 0% | · | ·
O=C1CC(=O)N(Cc2ccco2)C(=O)N1 | 5µM* | 10µM* | 2% | ? | 1
O=c1c2ccccc2sn1-c1nccs1 | -5% | 1.3µM* | 4% | 3 | -1
Fc1ccc(C(c2ccc(F)cc2)N2CCNCC2)cc1 | · | · | · | 2 | ·
COc1ccc2cc3cc(C(=O)NCc4cccnc4)oc3nc2c1 | i | 0% | 2% | 2 | -68*
Clc1ccc(CNc2ccccc2NCc2ccc(Cl)nc2)cn1 | -1% | 13µM* | 1% | -4 | -3
C=CCn1c(SCC(=O)N2CCN(c3ccccc3)CC2)nnc1-c1ccco1 | 3% | 38% | -3% | 0 | 0
S=c1[nH]nc(COc2ccccc2)n1/N=C/C=C/c1ccco1 | -7% | ? | 1% | -9 | 1
COc1cccc(/C=C2\Oc3ccc(O)cc3C2=O)c1O | -30% | ? | -1% | -61* | -6
Cc1ccc(C(=O)C[n+]2ccc3ccccc3c2)cc1 | -1% | -10% | -2% | 1 | 2
CCN(CC)C(=O)[C@H]1C[C@H](CC(=O)NC(C)(C)C)C(=O)N2CCc3c([nH]c4cc(-c5ccco5)ccc34)[C@]12C | -2% | -22% | 1% | 5 | 1
Cc1ccc(C(O)(C(=O)NNc2ccccn2)c2ccc(C)cc2)cc1 | -3% | 13µM* | 1% | 2 | -2
c1cc(N2CCCCC2)nc(N2CCCCC2)n1 | -8% | -18% | 7% | 7 | 1
O=C(CC1(c2cccc(F)c2)CC(=O)N(Cc2cccnc2)C1=O)N1CCCCCCC1 (centres undefined) | · | · | 2% | · | ·
Cc1nn(CC(C)C)c(Cl)c1C(=O)NCC(C)(C)N1CCOCC1 | -6% | 5% | -1% | -6 | -34*
